Measurements reported in PubChem BioAssay (EPA / NIEHS).
Inconclusive results are not listed. The source made the active and inactive calls. The calls were made as follows: active = hit-call score of the fitted dose curve at least 0.9, where 1 is the maximum; inconclusive = response in the unintended direction; inactive = score below 0.9.

System: guinea pig Histamine Receptor (H2), gene 100729734
Assay: NVS_GPCR_gH2: NovaScreen (NVS) G Protein-Coupled Receptor Assay for guinea pig Histamine Receptor (H2) (AID 2283342)
Experimental: NVS_GPCR_gH2 is a biochemical, single-readout assay that uses extracted gene-proteins from Guinea pig striatal membranes in a tissue-based cell-free assay. Measurements were taken 1 hour after chemical dosing in a 96-well plate.NVS_GPCR_gH2 is one of one assay component(s) measured or calculated from the NVS_GPCR_gH2 assay. It is designed to make measurements of radioligand binding, a form of binding reporter, as detected with scintillation counting signals by Filter-based radiodetection technology.Data from the assay component NVS_GPCR_gH2 was analyzed into 1 assay endpoint. This assay endpoint, NVS_GPCR_gH2, was analyzed in the positive analysis fitting direction relative to DMSO as the negative control and baseline of activity. Using a type of binding reporter, loss-of-signal activity can be used to understand changes in the binding as they relate to the gene Hrh2. Furthermore, this assay endpoint can be referred to as a primary readout, because the performed assay has only produced 1 assay endpoint. To generalize the intended target to other relatable targets, this assay endpoint is annotated to the gpcr intended target family, where the subfamily is rhodopsin-like receptor.
Binding assays used specific radioligands (tritiated, iodinated) with non-radioactive competitive displacement ligands in agonist or antagonist protocols (as indicated) and various reference compounds and inhibitors to titrate specific binding to receptors and transporters. Most enzyme assays (CYPs, kinases, phosphatases, proteases, HDACs) used recombinant protein and specific substrates (fluorescence mostly, some colorimetric and radioactive) and inhibitors, followed by a biochemical separation of substrate and product. All assays for the biochemical HTS were initially run in duplicate at a single concentration (10 uM for CYP450 assays and 25 uM for all others). Assay-chemical combinations meeting a pre-defined threshold (e.g., 30% inhibition and other criteria defined below) were then run in singleton concentration-response format with maximum concentration of 20 uM for CYPs and 50 uM for all others. Each assay was run with positive and negative controls, and concurrent controls on every plate. The follow-up (secondary) screen tested active chemical-pairs in concentration series, as well as a few additional assays not tested in the primary screen, some selected negative inactives, and several cases re-run in the concentration series for confirmatory purposes.

outcome, inactive:
O=C(O)CC(O)C(=O)O (stereo not drawn)
Fc1ccccc1[C@@H](F)COC1CCC(Nc2ncnc3[nH]ncc23)CC1 (stereo partly drawn)
CCOc1cccc(-n2cc(C(=O)N3CCN(c4cc(C(=O)O)c5ccccc5c4)CC3)nc2-c2ccc(C)cc2)c1
Nc1ccc(Nc2ccccc2)cc1
O=C(CCCCCCCCc1cccnc1)N1CCC(C=C(c2ccccc2)c2ccccc2)CC1

AC50, active:
CCn1nc(Cc2ccccc2)cc1C1CCN(C[C@H]2C[C@H](N(C)[C@@H](C(=O)O)C(C)C)C[C@@H]2c2cccc(F)c2)CC1 11.4 µM
CCc1cc(SCc2sc(-c3ccc(C(F)(F)F)cc3)nc2CN2CCN(c3ccc(OC)cc3)CC2)ccc1OCC(=O)O 17.7 µM
COc1ccc(-n2nc(C(F)F)cc2-c2ccc(S(C)=O)cc2)cc1 (stereo not drawn) 25 µM
COc1cccc(-c2ccc(/C=C\CN3CCCCCC3)cc2Cl)c1 12.3 µM
CCN(C(=O)c1cc(C)cc(OC[C@H](C)Nc2ccncc2)c1)C(C)C 16.9 µM
CCOC(=O)c1ccc(C2CCC(NC[C@H](O)COc3ccc(O)c(NS(C)(=O)=O)c3)CC2)cc1 (stereo partly drawn) 9.42 µM
CCOC(=O)COc1ccc2c(c1)CC(NCC(O)c1cccc(Cl)c1)CC2 (stereo not drawn) 32 µM
CCCN(C1CCN(C(=O)C2CCNCC2)CC1)[C@@H]1CCc2ccc(OC)cc2C1 16.9 µM
CC[C@H]1CC[C@H](NCc2cc3c(cc2OC)[C@H]2C[C@H]2C(=O)N3C)[C@H](c2ccccc2)N1 16 µM
COCCOc1cc2cc(C(=O)NC3CCN(C(C)C)CC3)n(CC(=O)Nc3ccc(Cl)cn3)c2cn1 12.8 µM
CNS(=O)(=O)c1cc(C(=O)N2CCC(CCN3C4CCC3CC(n3c(C)nc5ccccc53)C4)(c3cccc(F)c3)CC2)c(Cl)cc1F (stereo not drawn) 8.76 µM
Cc1[nH]cnc1C[C@H]1CCc2c(C)c3ccccc3n2C1=O 12.2 µM
O=c1[nH]c2ccc(S(=O)CCN3CCC(Cc4ccc(F)cc4)CC3)cc2o1 (stereo not drawn) 1.21 µM
